# Screening data: PubChem, Emory University Molecular Libraries Screening Center
# 14-3-3g Raf: modulators of 14-3-3 gamma protein binding, primary screen, biochemical, fluorescence polarization; 14-3-3 protein gamma (Homo sapiens), P61981; FP, 14-3-3gamma / TMR-pS259-Raf peptide binding; inhibition, % at 40 µM; 0.19% of 160,000 active; in the data active = inhibition above about 30%
# Target sequence (P61981 whole entry, looked up): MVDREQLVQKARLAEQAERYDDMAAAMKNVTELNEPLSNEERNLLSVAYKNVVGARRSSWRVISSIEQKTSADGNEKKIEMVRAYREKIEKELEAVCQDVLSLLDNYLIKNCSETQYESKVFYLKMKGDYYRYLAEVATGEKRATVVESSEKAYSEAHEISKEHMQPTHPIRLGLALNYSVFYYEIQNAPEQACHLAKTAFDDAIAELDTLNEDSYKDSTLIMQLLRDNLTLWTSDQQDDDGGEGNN
# Numbers stand for hits; n = inactive; + = active, no number. This excerpt belongs to a sample that is enriched for hits.
SMILES,14-3-3g Raf
Nc1nc(N)nc(-c2ccccc2)n1,n
O=C1c2cccc3c(O)ccc(c23)C(=O)N1c1ccc(Cl)cc1,95.5
COc1ccc(-c2ccc3c(N)c(C(=O)c4ccc5c(c4)OCCO5)sc3n2)cc1,71
COc1ccc(S(=O)(=O)NCCC(=O)NCc2cccnc2)cc1,55.9
NC(=O)c1c(NC(=O)c2ccc(Cl)cc2)sc2c1CCCC2,40
CCOC(=O)c1c(NC(=O)CN2CCOCC2)sc2c1CCCC2,n
O=C1C(Nc2ccccc2)=CC(=NS(=O)(=O)c2cccs2)c2ccccc21,n
c1ccc(COc2cccc(C3Nc4cccc5cccc(c45)N3)c2)cc1,n
CCN(C(=O)c1cc2cc3ccc(OC)cc3nc2o1)c1cc(C)ccc1C,n
O=C(c1cccs1)N1CC(=O)N(CCc2ccccc2)C(=O)C1,n
CC(=O)C(CCC#N)(CCC#N)c1ccccc1,n
COc1ccc(OC)c(NC(=O)CCN2CCCC(C)C2)c1 (stereo not drawn),35.3
CN(CCC#N)C(C(=O)NC1CCCC1)c1ccc(Cl)cc1 (stereo not drawn),n
CCOC(=O)C(=O)C(C#N)c1ccccc1 (stereo not drawn),n
O=C(CN(Cc1ccccc1)S(=O)(=O)c1ccc(Br)cc1)NCc1ccncc1,n
Cc1ccc(C)c(NC(=O)C2(C)CC3c4ccccc4C2c2ccccc23)c1 (stereo not drawn),n
COc1cccc(-c2ccc3c(N)c(C(=O)c4ccc(Cl)cc4)sc3n2)c1,n
O=c1cc(CNC2CCCCC2)c2ccccc2[nH]1,n
C=CCn1c(SCC(=O)Nc2ccccc2F)nnc1-c1cccnc1,n
O=C(Nc1ccccc1)c1cc2ccccc2c(C=Nc2ccc(Cl)cc2)c1O,n
O=C(O)c1ccc2c3c(cccc13)C(=O)N(c1ccc(Cl)cc1)C2=O,n
C=CCc1cccc(C=Nc2cc(Br)ccc2O)c1O,43
Oc1ccc2ccccc2c1/C=N/n1cnnc1,n
COc1ccccc1NC(=O)c1coc(=O)c2ccccc12,n
CCOC(=O)C1=C(C(C)=O)C(c2cccnc2)C(C#N)=C(N)O1 (stereo not drawn),32
SMILES,14-3-3g Raf
O=C1c2ccccc2-c2c(Nc3ccccc3)c(=O)[nH]c3cccc1c23,92
COc1cc(C(=O)Nc2nc(-c3ccc(C)cc3)c(C)s2)c(Br)c(OC)c1OC,n
COc1ccc(N=Cc2cc(Cc3ccccc3Cl)cc([N+](=O)[O-])c2O)cc1OC,79
CCCCC1(C(=O)OCC)CC(CN2CCOCC2)OC1=O (stereo not drawn),54
Cc1ccc(-c2nc3ncccc3o2)cc1NC(=O)COc1cccc(C)c1C,n
CCOC(=O)SC1=N/C(=C\c2ccc(N(C)C)cc2)C(=O)S1,n
CCC(C)(C(=O)NC1CCCC1)N(CC1CCCO1)C(=O)C1CCC(=O)N1 (stereo not drawn),n
C=Cc1c(C)c2cc3[nH]c(cc4nc(cc5nc(cc1[nH]2)C(C)=C5CCC(=O)O)C(CCC(=O)O)=C4C)c(C)c3C=C,+
Cc1ccc(OCC(=O)Nc2c[nH]c(=O)[nH]c2=O)cc1,n
CC(=O)N1c2ccc(S(=O)(=O)CCC(=O)Nc3ccc(C)c(C)c3)cc2CC1C (stereo not drawn),n
COc1ccc(NC(=O)c2c(C)c(-c3ccc(C)cc3)nc3ccccc23)cc1,n
c1ccc(C2=NC(c3ccccc3)c3c(ccc4ccccc34)N2)cc1 (stereo not drawn),n
CC(=O)Nc1ccc(NC2=CC(=NS(=O)(=O)c3cccs3)c3ccccc3C2=O)cc1,n
O=C1c2cccc3c(Cl)ccc(c23)C(=O)N1c1ccccc1,n
O=c1c2ccc(Cl)cc2[nH]c(=S)n1Cc1cccs1,n
Cc1ccc(N2COc3ccc(Br)cc3C2)c(C)c1,n
OCc1nc2ccccc2n1CC=Cc1ccccc1,n
Cc1ccc(NS(=O)(=O)c2ccc(Cl)c(C(=O)O)c2)cc1,n
CC(=O)N1CCc2cc(S(=O)(=O)CCC(=O)N3CCN(Cc4ccc5c(c4)OCO5)CC3)ccc21,n
COc1ccc(NC(=O)C2(C)CC3c4ccccc4C2c2ccccc23)cc1 (stereo not drawn),55.3
Cc1ccc(NC(=O)CCN2C(=O)c3cccc([N+](=O)[O-])c3C2=O)cc1,n
CCN(C(=O)Cc1c(C(=O)O)[nH]c2ccc(Cl)cc12)c1cc(C)ccc1C,n
COc1ccc(NC(=O)C23CCC(C2)C(C)(C)C3=O)cc1 (stereo not drawn),n
O=C(O)c1cc(-c2ccc3ccccc3c2)n[nH]1,n
CC1CCC2C(=O)N(c3ccc(N(C)Cc4ccccc4)c([N+](=O)[O-])c3)C(=O)C2C1 (stereo not drawn),38
SMILES,14-3-3g Raf
N/C(=N\c1nc2ccccc2o1)NC(=O)c1sc2ccccc2c1Cl,n
Nc1c(C(=O)NCCc2ccccc2)sc(=S)n1CCc1ccccc1,n
COc1ccc(-c2nc3ccccc3c(C(=O)Nc3ccc(Br)cc3)c2C)cc1,n
CC1=C(C(=O)OCc2ccccc2)C(c2cccc([N+](=O)[O-])c2)NC(=O)N1 (stereo not drawn),n
NCCNc1ccc2c3c(cccc13)C(=O)N(c1ccc(Cl)cc1)C2=O,62.9
CSc1cccc(NS(=O)(=O)c2ccc3c(c2)CCCN3C(C)=O)c1,n
O=C(C[n+]1ccc2ccccc2c1)c1ccc2c(c1)Cc1ccccc1-2,n
CCOc1cc2[nH]c(=O)n(CC3CCC(C(=O)N4CCN(c5ccccc5)CC4)CC3)c(=O)c2cc1OCC (stereo not drawn),n
CCSC1(SCC)N=C(N)C2(C#N)C(c3ccccc3)NC(C)=C(C)C12C#N (stereo not drawn),n
N#Cc1cc2c(nc1SCC(=O)N1c3ccccc3Sc3ccccc31)CCC2,n
CCOc1ccc(N=Cc2c(O)c(C(=O)Nc3ccccc3OC)cc3ccccc23)cc1,59
Cc1ccc(CSc2nnc3c(n2)OC(c2ccccn2)Nc2ccccc2-3)cc1 (stereo not drawn),n
O=[N+]([O-])c1ccc(N2CCCC2)c(S(=O)(=O)N2CCOCC2)c1,n
Cc1ccc(-c2nc3cc(N=Cc4cc(C)cc([N+](=O)[O-])c4O)ccc3o2)cc1,53
CCCCOc1ccc(C(=O)Nc2ccc(-c3nc4ccccc4[nH]3)cc2)cc1,n
CCc1cccc(NC(=O)c2cc3cc4ccc(OC)cc4nc3o2)c1,n
O=C(O)Cn1c2ccccc2c2nn3cc(-c4ccccc4)nc3nc21,118.8
O=c1c2c3c(sc2n(Cc2cccnc2)c(=O)n1-c1ccc(Cl)cc1)CCC3,n
COc1ccc(C)cc1NC(=O)CCN1CCCC1,n
CCS(=O)(=O)Nc1ccc(C2=NN(S(=O)(=O)CC)C(c3ccccc3F)C2)cc1 (stereo not drawn),n
O=[N+]([O-])c1ccc(S(=O)(=O)N2CC3C=CC2C3)cc1 (stereo not drawn),n
CCN(CC)c1ccc(N=C2C(=O)Nc3ccccc32)cc1,n
Cc1cc2c(N)cccc2nn1,44
O=C(O)C1CCCCN1S(=O)(=O)c1ccc(Cl)cc1 (stereo not drawn),n
CCN(CC)S(=O)(=O)c1ccc(-c2cn3cccc(C)c3n2)cc1,n
SMILES,14-3-3g Raf
C=CCN(CC=C)C(=O)C[n+]1cccc(C(N)=O)c1,n
Cc1ccc([N+](=O)[O-])cc1S(=O)(=O)N1CCCCC1,n
O=C(Cn1c(=O)oc2cc(Cl)ccc21)N1CCN(C(c2ccccc2)c2ccc(Cl)cc2)CC1 (stereo not drawn),n
COc1cc(C=C2N=C(SC)SC2=O)cc(OC)c1OC,n
O=C(NCCCO)c1ccc2ccccc2c1,n
Cc1cc(N2C(=O)c3ccc(-c4nc5ccccc5c(=O)o4)cc3C2=O)ccc1Br,n
CN(C)c1ccc(-c2nc3cc(N=Cc4cc(Cl)ccc4O)ccc3o2)cc1,n
